Screening results: PubChem BioAssay, National Center for Advancing Translational Sciences (NCATS)
In the library only some 7.9% were active in any assay of this set; here they are far more common.
HT1080-NT tox: kills 2HG-producing HT-1080-NT fibrosarcoma cells; HT-1080-NT fibrosarcoma viability, CellTiter-Glo ATP luminescence, 48 h; 1.6% of 360,000 active; Potency, µM (series often up to 46.1 µM), without a hit: at the top dose activity, negative = less viability, most hits filed as cytotoxic;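 note: NT is the 2HG producing partner of a matched IDH1 knockdown line; 0% = DMSO-treated cells and -100% = media-only wells without cells; nearly all actives have a fitted effect of over 55% in size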
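HT-1080-NT; 750 cells/well; 5% FBS RPMI; 48 h compound, 37 degrees C; CellTiter-Glo luminescence; curve fitting and curve-class assignment.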
KB-3-1 tox: kills parental KB-3-1 adenocarcinoma cells | KB-3-1 viability, CellTiter-Glo ATP luminescence, 72 h | Potency, µM (highest dose often 46.1 µM), usual class: cytotoxic | 1.4% of 400,000 active; note: % is set by controls: 0 for no effect and ±100 for the full control effect; nearly all actives have a fitted effect of over 60% in size
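Cytotoxicity measured as CellTiter-Glo luminescence after 72 h at 37 C. Compound titrations were pinned onto drug-naive KB-3-1 parental adenocarcinoma cells grown in DMEM with 10% FBS, and normalized data fitted to concentration-response curves.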
MCF10A rereplic: inducers of DNA re-replication in MCF 10A breast cells; AID 624296; Potency, µM (titrated, usually from 46.1 µM), for the others: top-dose activity, positive = re-replication, hits mostly activators; 2.9% of 350,000 active; MCF 10A DNA re-replication, Hoechst nuclear intensity, 48 h; note: % of control where 0% means no effect; nearly all actives have a fitted effect of over 50% in size
HT1080 IDH1KD tx: kills HT-1080 cells with IDH1 knockdown. Potency, µM (highest dose often 46.1 µM), for inactives: top-dose activity, negative = toxicity, actives largely listed as cytotoxic. HT-1080 IDH1 knockdown viability, ATP luminescence, 48 h. 2% of 360,000 active. AID 686971;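 note: 0% = DMSO wells and -100% = cell-free medium wells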
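Viability of IDH1-knockdown HT-1080 fibrosarcoma cells was assessed by CellTiter-Glo after 48 h at 37 °C with titrated compound; concentration-effect curves were classified by fit quality and response size.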
SW480 rereplic: DNA re-replication induction in SW480 cells; SW480 DNA re-replication, Hoechst DNA content imaging, 48 h; Potency, µM (highest dose often 46.1 µM), without a hit: at the top dose re-replication activation, actives largely listed as activators; 1.8% of 340,000 active; note: % of control where 0% means no effect; nearly all actives have a fitted effect of over 55% in size
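Readout is total intensity of Hoechst-stained nuclei, excited at 405 nm and collected at 500-530 nm. Compound treatment lasted 48 hr at 37 C in 5% CO2 before staining.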
KB-V1 cytotox: kills drug-selected multidrug resistant KB-V1 cells; KB-V1 MDR cells viability, CellTiter-Glo, 72 h; Potency, µM (top dose mostly 46.1 µM), hits mostly cytotoxic; 3.4% of 400,000 active; AID 1347076; note: % is set by controls: 0 for no effect and ±100 for the full control effect; nearly all actives have a fitted effect of over 60% in size
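Readout: CellTiter-Glo luminescence, 10 min after addition. Cells: KB-V1 MDR subline, 72 h at 37 degrees C with compound. Analysis: corrected, normalized data fitted to concentration-effect curves.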
Starred values were filed as active, the others as inactive; i = inactive; ? = inconclusive; . = no result given; ! = a repeat was not active; [ ] = remark or other dose. Calls come from the whole dose curve; as a rule, active = well fitted curve in the direction sought with a large enough effect; inconclusive = small, poorly fitted or top-dose-only effect, or another doubt; inactive = no such curve, though single readings can be large; an effect the other way counts as inactive or inconclusive. Potency is the fitted concentration of half-maximal effect.

SMILES	HT1080-NT tox	KB-3-1 tox	MCF10A rereplic	HT1080 IDH1KD tx	SW480 rereplic	KB-V1 cytotox
Cc1ccc(S(=O)(=O)N2CCN(C(=O)COC(=O)Cc3c(F)cccc3Cl)CC2)c(C)c1	-0.9%	i	-9.8%	0.6%	8.9%	i
O=c1cc(CN2CCN(C/C=C/c3ccccc3)CC2)c2cc(O)ccc2o1	25.9µM*	?	?	?	?	?
CCCC(C)(C)C(=O)N1CCC1(C)C(=O)NS(=O)(=O)c1cccc(Cl)c1 (centres undefined)	-0.9%	i	.	?	.	i
O=C(c1ccc(Cl)cc1)c1c[nH]c(C(=O)NNc2ccccc2)c1	?	i	-9.1%	5.17µM*	?	i
Cc1ccc(-n2ncc3c(N4CCCC4)ncnc32)c(C)c1	-2.4%	i	9.2%	-3.4%	-3.1%	i
COc1cc2c(cc1OC)CN(c1nc(CN3CCCC3)nc3sc(C)c(C)c13)CC2	14.6µM*	i	10.7%	?	24.3%	i
CCN(CC)c1ccc(NC(=O)c2c(C)nn(-c3ccc(F)cc3)c2-n2cccc2)c(C)c1	.	?	.	.	.	20.6µM*
Fc1ccc(Nc2nc3ccccc3n3cnnc23)c(F)c1	.	i	.	.	.	i
Cc1cc(C(=O)O/N=C(\N)c2ccc(C(C)(C)C)cc2)no1	7.8%	i	3.7%	0.2%	-8.7%	i
COc1nc(OC)nc(Oc2ccc(Cl)cc2[N+](=O)[O-])n1	7.1%	i	1.7%	-3.5%	-4.7%	i
Cc1ccn2c(Nc3ccccc3C)c(-c3ccncc3)nc2c1	-0.6%	i	-0.4%	7.3%	?	23.1µM*!
CCN1CCN(Cc2ccc(NC(=O)c3ccc(C)c(/C=C/c4cnc(Nc5cc(N6CCNCC6)nc(C)n5)cn4)c3)cc2C(F)(F)F)CC1	?	?	?	18.4µM*!	?	?
CCOC(=O)N1CCN(C(=O)C2CCN(S(=O)(=O)c3cc(Cl)ccc3Cl)CC2)CC1	0.5%	i	3.0%	2.4%	-3.3%	?
Cc1ccc(CNC(=O)C(=O)NCC2CCCN2S(=O)(=O)c2cccs2)cc1 (centres undefined)	7.5%	i	6.4%	21.9%	-1.4%	9.2µM*
O=C1CC(O)(C(F)F)Oc2ccc3ccccc3c21 (centres undefined)	-0.7%	i	-6.6%	-0.1%	-2.8%	i
Cc1ccc2[nH]c3c(c2c1)CCNC3=O	-3.8%	?	0.1%	-15.5%	-12.6%	5.8µM*
CCCc1cc(=O)[nH]c(SCc2nc3ccc([N+](=O)[O-])cc3[nH]2)n1	9.2µM*	?	7.2%	14.6µM*	17.6%	i
COc1ccc(-c2nn(-c3ccccc3)cc2/C=C/C(=O)OCC(=O)Nc2ccccc2C#N)cc1	-11.8%	?	14.6µM*	-20.4%	1.3%	?
CCOc1ccc(-c2cc(C(=O)N3CCN(c4cccc(C(F)(F)F)c4)CC3)c3ccccc3n2)cc1	.	5.8µM*	.	.	.	?
COC(=O)C1CCN(C2CN(Cc3ccc(F)cc3)S(=O)(=O)C2)CC1 (centres undefined)	27.0%	i	.	21.7%	.	i
O=[N+]([O-])c1ccc(N=Nc2c(Cl)cc(O)cc2Cl)cc1	6.51µM*	18.4µM*	?	8.2µM*	?	i
CN1CCN(c2ccc(CNC(=O)C3Cc4c(-c5ccccc5)ccnc4O3)cc2)CC1 (centres undefined)	-24.4%	i	.	?	.	i
O=C1C=C(N2CCOCC2)c2ccccc2C1=O	6.51µM*	?	?	4.61µM*	2.91µM*	?
NCCCN(Cc1ccc(Cl)cc1)c1ccc(Br)cn1	?	.	.	11.2µM*	.	.
COc1cccc(NC(=O)C2CCC(CNS(=O)(=O)c3csc(C(N)=O)c3)CC2)c1 (centres undefined)	.	i	.	.	.	i
